From PubChem BioAssay (NCATS)
Results filed as inconclusive are left out. Entries that show only a call come without a potency. Activity calls are given as the source filed them. The call rests on the fitted dose curve; in most records, active means well fitted cell-killing curve with a large enough effect; inconclusive means small, poorly fitted or top-dose-only effect; inactive means flat fitted curve, though single readings scatter.

Experiment: Cell Viability - Mesenchymal (AID 546);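 further: cells exposed to compound for 40 hours before reading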
Settings: mesenchymal cells viability, qHTS; series mostly up to 91.7 µM
Description: NIH Chemical Genomics Center [NCGC]
NIH Molecular Libraries Screening Centers Network [MLSCN]
National Institutes of Environmental Health Sciences [NIEHS]
National Toxicology Program [NTP]
We have developed a 1536-well cell-based assay for quantitative high throughput screening (qHTS) against a number of cell lines to determine in vitro cytotoxicity of small molecules. This particular assay uses the kidney mesenchymal cell line which is derived from normal human renal glomeruli.
NCGC Assay Protocol Summary:
The CellTiter-Glo luminescent cell viability assay (Promega) is a homogeneous method to measure the number of viable cells in culture. The end point readout of this assay is based on quantitation of intracellular ATP, an indicator of metabolic activity, using the luciferase reaction. Luciferase catalyzes the oxidation of beetle Luciferin to oxyluciferin and light in the presence of ATP. The luminescent signal is proportional to amount of ATP present.
Using the CellTiter-Glo luminescent cell viability assay, the amount of cellular ATP was measured in the kidney mesenchymal cell line with complete culture medium following compound treatment for 40 hours. The assay was performed in opaque white Kalypsys 1536-well plates. In the screen, tamoxifen and doxorubicin were used as positive controls. Library compounds were measured for their ability to cause acute toxicity in the cell line, as reflected by a decrease in intracellular ATP levels, in a concentration-dependent manner. […] AC50 values were determined from concentration-response data modeled with the standard Hill equation.
qHTS protocol for CellTiter Glo kidney mesenchymal cells cellular assay
[Step] [Parameter] [Value] [Description]
1. Reagent; 5 uL; 1000 kidney mesenchymal cells/well
2. Time; 5 hr; 37 °C incubation
4. Controls; 23 nL; Tamoxifen 0.34 uM to 100 uM & Doxorubicin 0.02 nM to 100 uM
5. Time; 40 hr; 37 °C incubation
6. Reagent; 5 uL; CellTiter Glo reagent
7. Time; 20 min; Room Temperature
8. Detection; Luminescence; Viewlux plate reader
Keywords: cell viability, cytotoxicity, Kidney mesenchymal cell line, luminescence, NTPHTS, NTPHTS_NCGC, NIEHS, EPA, DSSTox, MLSMR, MLSCN, NIH Roadmap, qHTS, NCGC
Potency means the concentration at half of the fitted maximal effect.

SMILES | Potency
CCCCNC(=O)n1c(NC(=O)OC)nc2ccccc21 | inactive
OC[P+](CO)(CO)CO | inactive
COc1cc(-c2ccc(N)c(OC)c2)ccc1N | inactive
C=C(C)CCl | inactive
Clc1cccc(Cl)c1 | inactive
Nc1c(Cl)cc([N+](=O)[O-])cc1Cl | inactive
O=[N+]([O-])c1cc(Cl)c(Cl)cc1Cl | inactive
CCBr | inactive
O=[N+]([O-])c1ccc(O)c([N+](=O)[O-])c1 | inactive
Clc1cc(Cl)c(Cl)c(Cl)c1 | inactive
CCCCCOC(=O)c1ccccc1C(=O)OCCCCC | inactive
CCCCOC(=O)c1ccccc1N | inactive
C=CCc1cc(OC)c2c(c1)OCO2 | inactive
BrCC(Br)(Br)Br | inactive
Nn1cnnc1 | inactive
CC(C#N)CCC#N (stereo not given) | inactive
CCC(Cl)[N+](=O)[O-] (stereo not given) | inactive
Clc1ccc(C(c2ccccc2Cl)C(Cl)(Cl)Cl)cc1 (stereo not given) | inactive
CN(C)C(=O)Nc1cccc(C(F)(F)F)c1 | inactive
ClCCBr | inactive

SMILES | Potency
O=P(OCCCl)(OCCCl)OCCCl | inactive
CCN(N=O)C(N)=O | inactive
S=C1NCCN1 | inactive
Cl/C=C/Cl | inactive
Oc1cc(Cl)c(Cl)c(Cl)c1Cl | inactive
Nc1ccc(-c2ccc(N)c(Cl)c2)cc1Cl | 31.6 µM (active)
COC(C)(C)C | inactive
Nc1c(Br)cc([N+](=O)[O-])cc1[N+](=O)[O-] | inactive
ClC(Br)Br | inactive
ClP(Cl)(Cl)(Cl)Cl | inactive
CCSC(=O)N1CCCCCC1 | inactive
ClCc1ccccn1 | inactive
CCOC(=O)CC(SP(=O)(OC)OC)C(=O)OCC (stereo not given) | inactive
CCCCOCC1CO1 (stereo not given) | inactive
NNC(N)=S | inactive
Cc1ccc(N)c(N)c1 | inactive
Cc1cnc[nH]1 | inactive
O=C(O)C(Cl)Br (stereo not given) | inactive
Cc1coc2c1CCC(C)C2 (stereo not given) | inactive
ClCCOCCCl | inactive
